Measured values from PubChem BioAssay AID1159580 (chemical genetic matrix, 2015).
“And” between values parts separate entries of the source, which are not always exact repeats. Equal values may be shown once. The campaign covered roughly 5,500 compounds. About 2,000 (36%) were called active. Not shown: some 18% with an inconclusive outcome. No stated cut-off is given here; in the data, active means normalized growth mostly below about 0.91 (no sharp cut-off); inconclusive means no clear call, values can overlap the other calls; inactive means mostly above about 0.92. This is one part of the list.

Test: chemical genetic growth profiling, strain panel (AID 1159580);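 further: tested at 20 µM; growth read once vehicle control cultures reached saturation at 30 °C; 1 = growth at the plate median or of vehicle wells; lower values mean less growth of the strain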
Conditions: S. cerevisiae deletion strains, growth OD

Measured: normalized growth

CN(N=O)C(=O)N[C@@H]1[C@@H](O)[C@H](O)[C@@H](CO)O[C@@H]1O
inactive: locus YAL021C, strain ccr4, hits give low values 1 | locus YAL026C, strain drs2, hits give low values 0.991 | locus YAL030W, strain snc1, hits give low values 0.988 | locus YBL061C, strain skt5, hits give low values 1.01 | locus YBR009C, strain hhf1, hits give low values 0.979 | locus YBR021W, strain FUR4, hits give low values 1 | locus YBR023C, strain chs3, hits give low values 0.999 | locus YBR171W, strain sec66, hits give low values 1.01 | locus YBR229C, strain ROT2, hits give low values 1 | locus YBR231C, strain swc5, hits give low values 0.997 | locus YBR279W, strain paf1, hits give low values 1.02 | locus YCL011C, strain gbp2, hits give low values 1 | locus YCL016C, strain dcc1, hits give low values 1.03 | locus YCL029C, strain bik1, hits give low values 0.99 | locus YCL061C, strain MRC1, hits give low values 1.02 | locus YCL069W, strain vba3, hits give low values 0.974 | locus YCR088W, strain abp1, hits give low values 0.973 | locus YDL005C, strain med2, hits give low values 0.98 | locus YDL035C, strain GPR1, hits give low values 1.03 | locus YDL040C, strain nat1, hits give low values 0.999 | locus YDL074C, strain BRE1, hits give low values 1.02 | locus YDL101C, strain DUN1, hits give low values 1.01 | locus YDL134C, strain PPH21, hits give low values 1.02 | locus YDL185W, strain tfp1, hits give low values 1.02 | locus YDL192W, strain arf1, hits give low values 1.01 | locus YDR001C, strain nth1, hits give low values 0.978 | locus YDR069C, strain doa4, hits give low values 0.986 | locus YDR101C, strain arx1, hits give low values 0.979 | locus YDR137W, strain rgp1, hits give low values 0.938 | locus YDR150W, strain NUM1, hits give low values 1.01 | locus YDR159W, strain sac3, hits give low values 0.945 | locus YDR162C, strain NBP2, hits give low values 1.04 | locus YDR195W, strain ref2 0.988 | locus YDR297W, strain sur2, hits give low values 0.998 | locus YDR318W, strain mcm21, hits give low values 1.01 | locus YDR334W, strain swr1, hits give low values 0.95 | locus YDR335W, strain msn5, hits give low values 0.981 | locus YDR388W, hits give low values 1.01 | locus YDR392W, strain spt3, hits give low values 0.956 | locus YDR502C, strain sam2, hits give low values 0.998 | locus YEL003W, strain gim4, hits give low values 0.995 | locus YEL037C, strain rad23, hits give low values 0.986 | locus YEL061C, strain CIN8 (second series), hits give low values 0.971 | locus YEL061C, strain CIN8, hits give low values 1.01 | locus YER015W, strain faa2, hits give low values 1 | locus YER016W, strain bim1, hits give low values 0.983 | locus YER110C, hits give low values 1.01 | locus YER111C, strain swi4, hits give low values 0.998 | locus YER155C, strain BEM2 (second series), hits give low values 0.983 | locus YER155C, strain BEM2, hits give low values 1 | locus YER167W, strain BCK2, hits give low values 1.02 | locus YFR010W, strain ubp6, hits give low values 0.954 | locus YGL078C, strain dbp3, hits give low values 1 | locus YGL086W, strain mad1, hits give low values 0.989 | locus YGL167C, strain pmr1, hits give low values 0.993 | locus YGL173C, strain kem1, hits give low values 1.01 | locus YGL227W, strain vid30, hits give low values 1.01 | locus YGL240W, strain doc1, hits give low values 0.985 | locus YGL248W, strain PDE1, hits give low values 0.996 | locus YGL253W, strain hxk2, hits give low values 0.982 | locus YGR078C, strain PAC10, hits give low values 0.999 | locus YGR135W, strain pre9, hits give low values 1.04 | locus YGR229C, strain SMI1, hits give low values 1.01 | locus YGR252W, strain gcn5, hits give low values 1.02 | locus YHR013C, strain ard1, hits give low values 0.999 | locus YHR027C, strain rpn1, hits give low values 0.99 | locus YHR030C, strain SLT2, hits give low values 1 and 1.02 | locus YHR079C, strain IRE1 (second series), hits give low values 1 | locus YHR079C, strain IRE1, hits give low values 1.07 | locus YHR094C, strain hxt1, hits give low values 1 | locus YHR129C, strain ARP1, hits give low values 0.998 | locus YHR142W, strain chs7, hits give low values 0.962 | locus YHR200W, strain rpn10, hits give low values 1.01 | locus YIL066C, strain RNR3, hits give low values 1.01 | locus YIL073C, strain SPO22, hits give low values 1.14 | locus YIL125W, strain kgd1, hits give low values 1 | locus YIR030C, strain dcg1, hits give low values 1 | locus YJL092W, strain hpr5, hits give low values 0.979 | locus YJL095W, strain BCK1 (second series), hits give low values 1 | locus YJL095W, strain BCK1, hits give low values 1.02 and 1 | locus YJL115W, strain asf1, hits give low values 0.981 | locus YJL129C, strain trk1, hits give low values 0.984 | locus YJL134W, strain LCB3, hits give low values 1 | locus YJL154C, strain vps35, hits give low values 0.998 | locus YJL164C, strain tpk1, hits give low values 0.993 | locus YJL166W, strain qcr8, hits give low values 1 | locus YJL168C, strain set2, hits give low values 1.01
